Test results published in the supplement of paper PMC11732987, “Enantioselective OTUD7B fragment discovery through chemoproteomics screening and high-throughput optimisation” (Communications Chemistry, 2025).

Legend:
Assay in all cases: log2 ratio of Biotin-Ahx-Ub-VS probe labelling (fragment/DMSO); higher = less target engagement (more negative = stronger competition), active = hit call of the paper (q ≤ 0.05, log2 ratio ≤ -1)
Details in all cases: compound concentration: 200 uM; treatment time: 3 h
[1] = biological target: T1, USP42 (UniProt Q9H9J4)
T1 sequence (whole entry): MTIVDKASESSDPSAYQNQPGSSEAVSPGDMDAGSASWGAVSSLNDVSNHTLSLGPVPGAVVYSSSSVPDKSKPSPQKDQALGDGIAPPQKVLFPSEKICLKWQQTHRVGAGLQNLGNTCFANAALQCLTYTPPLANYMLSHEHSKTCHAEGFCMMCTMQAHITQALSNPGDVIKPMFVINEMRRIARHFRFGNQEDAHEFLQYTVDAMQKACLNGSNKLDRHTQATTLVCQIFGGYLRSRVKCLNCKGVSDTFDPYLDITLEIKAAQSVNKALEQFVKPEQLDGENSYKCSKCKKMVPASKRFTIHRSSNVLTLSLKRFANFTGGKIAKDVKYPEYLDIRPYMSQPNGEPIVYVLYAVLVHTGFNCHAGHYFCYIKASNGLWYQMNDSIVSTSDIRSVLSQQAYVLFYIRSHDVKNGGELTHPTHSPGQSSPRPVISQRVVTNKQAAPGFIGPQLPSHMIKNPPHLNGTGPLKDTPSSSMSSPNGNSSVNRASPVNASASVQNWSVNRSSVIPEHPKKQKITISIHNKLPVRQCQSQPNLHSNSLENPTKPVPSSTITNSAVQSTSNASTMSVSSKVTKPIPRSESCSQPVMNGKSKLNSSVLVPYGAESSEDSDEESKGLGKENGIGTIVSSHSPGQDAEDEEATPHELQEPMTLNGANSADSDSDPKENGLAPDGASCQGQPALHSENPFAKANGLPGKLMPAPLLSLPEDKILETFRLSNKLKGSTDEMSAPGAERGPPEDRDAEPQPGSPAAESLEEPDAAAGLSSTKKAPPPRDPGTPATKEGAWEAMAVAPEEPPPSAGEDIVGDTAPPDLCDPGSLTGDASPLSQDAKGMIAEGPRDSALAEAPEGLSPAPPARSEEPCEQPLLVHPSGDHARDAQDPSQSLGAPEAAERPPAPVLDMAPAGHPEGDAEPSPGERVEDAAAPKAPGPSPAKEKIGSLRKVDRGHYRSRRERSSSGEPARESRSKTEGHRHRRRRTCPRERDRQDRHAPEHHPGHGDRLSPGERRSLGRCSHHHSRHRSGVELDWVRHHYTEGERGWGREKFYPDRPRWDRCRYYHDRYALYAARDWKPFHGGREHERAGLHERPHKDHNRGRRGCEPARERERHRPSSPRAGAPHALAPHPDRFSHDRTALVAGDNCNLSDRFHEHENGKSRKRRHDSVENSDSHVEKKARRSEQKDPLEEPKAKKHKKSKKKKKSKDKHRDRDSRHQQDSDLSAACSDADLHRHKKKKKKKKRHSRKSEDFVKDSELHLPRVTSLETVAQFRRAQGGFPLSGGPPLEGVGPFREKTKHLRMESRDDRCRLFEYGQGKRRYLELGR
Method in brief: (§1)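 HEK293T lysate (495 µg per sample, in Tris/CHAPS/IGEPAL buffer with protease inhibitors) was exposed in triplicate for 3 h to fragment at 200 µM or to vehicle, then to Biotin-Ahx-Ub-VS at 0.5 µM final for 1 h. Labelled DUBs were enriched on NeutrAvidin, digested with LysC and trypsin, and analysed by diaPASEF LC-MS/MS. Spectronaut label-free quantities were normalised to the global median, and values are average log2 ratios of fragment over vehicle from an unpaired t-test. Only proteins with ≥2 unique peptides were used.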

[2] = biological target: USP46 (UniProt P62068)
Sequence of USP46 (P62068 whole entry): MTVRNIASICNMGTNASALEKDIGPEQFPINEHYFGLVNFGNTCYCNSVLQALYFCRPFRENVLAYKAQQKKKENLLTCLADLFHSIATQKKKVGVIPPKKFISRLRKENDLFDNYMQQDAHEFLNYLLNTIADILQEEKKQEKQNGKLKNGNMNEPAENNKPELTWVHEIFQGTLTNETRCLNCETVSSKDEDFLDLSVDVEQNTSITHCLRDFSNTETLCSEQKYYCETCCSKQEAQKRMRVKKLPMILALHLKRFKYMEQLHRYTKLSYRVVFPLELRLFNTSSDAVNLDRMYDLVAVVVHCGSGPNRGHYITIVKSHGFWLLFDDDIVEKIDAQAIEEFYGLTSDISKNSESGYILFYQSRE
Method in brief: as §1

[3] = biological target: T2, USP47 (UniProt Q96K76)
T2 sequence (whole entry): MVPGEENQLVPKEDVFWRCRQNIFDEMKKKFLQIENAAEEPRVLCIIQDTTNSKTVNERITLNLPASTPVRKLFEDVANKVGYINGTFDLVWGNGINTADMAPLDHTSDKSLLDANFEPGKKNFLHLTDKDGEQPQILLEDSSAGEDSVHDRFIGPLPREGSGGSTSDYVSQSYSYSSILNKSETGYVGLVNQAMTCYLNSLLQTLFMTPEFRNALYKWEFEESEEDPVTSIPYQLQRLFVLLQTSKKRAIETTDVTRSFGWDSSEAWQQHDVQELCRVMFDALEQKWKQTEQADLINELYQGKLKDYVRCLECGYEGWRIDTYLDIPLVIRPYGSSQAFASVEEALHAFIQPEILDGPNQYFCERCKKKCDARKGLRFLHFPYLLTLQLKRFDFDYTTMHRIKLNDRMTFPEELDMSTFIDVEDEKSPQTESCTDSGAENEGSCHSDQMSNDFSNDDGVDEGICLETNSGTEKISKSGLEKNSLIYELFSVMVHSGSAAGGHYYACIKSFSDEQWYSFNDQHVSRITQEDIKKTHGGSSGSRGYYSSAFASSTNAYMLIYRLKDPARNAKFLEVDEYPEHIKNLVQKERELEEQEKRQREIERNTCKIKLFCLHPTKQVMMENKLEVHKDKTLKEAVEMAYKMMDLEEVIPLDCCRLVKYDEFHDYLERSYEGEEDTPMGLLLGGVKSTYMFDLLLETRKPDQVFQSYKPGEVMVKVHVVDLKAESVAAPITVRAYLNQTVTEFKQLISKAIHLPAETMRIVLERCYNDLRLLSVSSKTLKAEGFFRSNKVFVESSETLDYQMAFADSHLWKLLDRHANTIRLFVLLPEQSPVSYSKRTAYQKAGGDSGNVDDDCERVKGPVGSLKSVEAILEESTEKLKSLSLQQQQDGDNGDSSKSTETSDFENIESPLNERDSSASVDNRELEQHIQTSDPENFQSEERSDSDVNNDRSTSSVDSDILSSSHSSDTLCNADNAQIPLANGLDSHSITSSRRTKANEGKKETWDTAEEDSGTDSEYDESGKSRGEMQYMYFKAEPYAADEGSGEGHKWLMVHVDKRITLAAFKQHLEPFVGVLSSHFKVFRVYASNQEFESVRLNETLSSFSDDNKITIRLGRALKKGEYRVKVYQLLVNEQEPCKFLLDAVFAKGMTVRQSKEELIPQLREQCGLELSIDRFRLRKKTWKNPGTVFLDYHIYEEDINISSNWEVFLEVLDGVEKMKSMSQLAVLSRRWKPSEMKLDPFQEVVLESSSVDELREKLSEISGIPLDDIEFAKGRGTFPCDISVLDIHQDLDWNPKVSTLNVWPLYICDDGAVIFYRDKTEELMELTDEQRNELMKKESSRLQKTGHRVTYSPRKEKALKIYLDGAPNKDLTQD
Method in brief: as §1

[4] = biological target: T3, USP48 (UniProt Q86UV5)
T3 sequence (whole entry): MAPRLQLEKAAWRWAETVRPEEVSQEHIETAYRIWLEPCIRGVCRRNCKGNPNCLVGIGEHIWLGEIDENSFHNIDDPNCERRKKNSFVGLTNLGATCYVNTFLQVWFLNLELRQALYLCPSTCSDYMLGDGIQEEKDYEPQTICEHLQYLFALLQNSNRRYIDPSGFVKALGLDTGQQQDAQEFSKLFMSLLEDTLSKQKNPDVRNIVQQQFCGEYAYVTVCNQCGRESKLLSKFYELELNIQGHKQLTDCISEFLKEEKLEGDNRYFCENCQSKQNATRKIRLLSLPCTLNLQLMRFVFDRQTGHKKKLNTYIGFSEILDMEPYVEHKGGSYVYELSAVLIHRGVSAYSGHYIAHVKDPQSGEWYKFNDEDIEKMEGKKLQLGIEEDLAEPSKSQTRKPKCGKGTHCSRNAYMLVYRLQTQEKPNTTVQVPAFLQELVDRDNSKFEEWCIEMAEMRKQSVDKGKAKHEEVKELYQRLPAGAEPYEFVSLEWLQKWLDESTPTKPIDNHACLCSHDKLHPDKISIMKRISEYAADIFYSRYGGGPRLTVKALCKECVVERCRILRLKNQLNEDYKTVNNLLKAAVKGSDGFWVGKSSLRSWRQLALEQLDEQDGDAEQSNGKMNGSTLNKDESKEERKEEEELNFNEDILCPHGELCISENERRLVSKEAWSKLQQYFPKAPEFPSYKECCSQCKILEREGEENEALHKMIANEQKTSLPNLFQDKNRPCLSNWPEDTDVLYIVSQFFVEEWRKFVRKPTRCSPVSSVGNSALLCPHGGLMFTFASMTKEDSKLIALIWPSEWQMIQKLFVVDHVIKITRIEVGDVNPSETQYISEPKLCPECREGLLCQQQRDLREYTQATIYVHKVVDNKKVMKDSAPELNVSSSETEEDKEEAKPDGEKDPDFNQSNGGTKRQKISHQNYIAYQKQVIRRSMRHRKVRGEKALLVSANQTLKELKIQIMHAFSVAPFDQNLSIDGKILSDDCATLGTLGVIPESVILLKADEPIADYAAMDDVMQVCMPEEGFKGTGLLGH
Method in brief: as §1

[5] = biological target: T4, USP5 (UniProt P45974)
T4 sequence (whole entry): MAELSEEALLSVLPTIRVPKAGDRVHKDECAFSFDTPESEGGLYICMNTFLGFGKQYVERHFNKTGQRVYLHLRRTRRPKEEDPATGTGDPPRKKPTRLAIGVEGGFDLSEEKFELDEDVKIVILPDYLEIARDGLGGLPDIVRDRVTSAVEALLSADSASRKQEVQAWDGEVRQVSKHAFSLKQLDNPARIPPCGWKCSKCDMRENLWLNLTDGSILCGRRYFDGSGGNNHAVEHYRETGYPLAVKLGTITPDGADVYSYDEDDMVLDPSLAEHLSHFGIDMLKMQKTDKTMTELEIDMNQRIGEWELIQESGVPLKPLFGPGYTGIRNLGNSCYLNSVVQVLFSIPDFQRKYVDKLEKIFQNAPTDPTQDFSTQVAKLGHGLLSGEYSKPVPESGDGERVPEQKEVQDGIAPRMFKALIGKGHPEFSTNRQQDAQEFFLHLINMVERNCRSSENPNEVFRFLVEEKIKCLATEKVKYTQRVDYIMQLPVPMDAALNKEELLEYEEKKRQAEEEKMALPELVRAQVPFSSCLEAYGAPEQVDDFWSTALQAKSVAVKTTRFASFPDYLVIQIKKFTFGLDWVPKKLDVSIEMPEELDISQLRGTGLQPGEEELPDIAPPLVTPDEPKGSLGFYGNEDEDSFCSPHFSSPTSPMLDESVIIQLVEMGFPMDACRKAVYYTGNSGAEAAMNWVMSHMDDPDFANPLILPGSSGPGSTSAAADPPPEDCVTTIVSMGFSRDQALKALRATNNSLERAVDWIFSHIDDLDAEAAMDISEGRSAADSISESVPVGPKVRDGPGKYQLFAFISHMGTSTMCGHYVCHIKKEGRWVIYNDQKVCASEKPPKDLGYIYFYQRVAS
Method in brief: as §1

[6] = biological target: USP54 (UniProt Q70EL1)
Sequence of USP54 (Q70EL1 whole entry): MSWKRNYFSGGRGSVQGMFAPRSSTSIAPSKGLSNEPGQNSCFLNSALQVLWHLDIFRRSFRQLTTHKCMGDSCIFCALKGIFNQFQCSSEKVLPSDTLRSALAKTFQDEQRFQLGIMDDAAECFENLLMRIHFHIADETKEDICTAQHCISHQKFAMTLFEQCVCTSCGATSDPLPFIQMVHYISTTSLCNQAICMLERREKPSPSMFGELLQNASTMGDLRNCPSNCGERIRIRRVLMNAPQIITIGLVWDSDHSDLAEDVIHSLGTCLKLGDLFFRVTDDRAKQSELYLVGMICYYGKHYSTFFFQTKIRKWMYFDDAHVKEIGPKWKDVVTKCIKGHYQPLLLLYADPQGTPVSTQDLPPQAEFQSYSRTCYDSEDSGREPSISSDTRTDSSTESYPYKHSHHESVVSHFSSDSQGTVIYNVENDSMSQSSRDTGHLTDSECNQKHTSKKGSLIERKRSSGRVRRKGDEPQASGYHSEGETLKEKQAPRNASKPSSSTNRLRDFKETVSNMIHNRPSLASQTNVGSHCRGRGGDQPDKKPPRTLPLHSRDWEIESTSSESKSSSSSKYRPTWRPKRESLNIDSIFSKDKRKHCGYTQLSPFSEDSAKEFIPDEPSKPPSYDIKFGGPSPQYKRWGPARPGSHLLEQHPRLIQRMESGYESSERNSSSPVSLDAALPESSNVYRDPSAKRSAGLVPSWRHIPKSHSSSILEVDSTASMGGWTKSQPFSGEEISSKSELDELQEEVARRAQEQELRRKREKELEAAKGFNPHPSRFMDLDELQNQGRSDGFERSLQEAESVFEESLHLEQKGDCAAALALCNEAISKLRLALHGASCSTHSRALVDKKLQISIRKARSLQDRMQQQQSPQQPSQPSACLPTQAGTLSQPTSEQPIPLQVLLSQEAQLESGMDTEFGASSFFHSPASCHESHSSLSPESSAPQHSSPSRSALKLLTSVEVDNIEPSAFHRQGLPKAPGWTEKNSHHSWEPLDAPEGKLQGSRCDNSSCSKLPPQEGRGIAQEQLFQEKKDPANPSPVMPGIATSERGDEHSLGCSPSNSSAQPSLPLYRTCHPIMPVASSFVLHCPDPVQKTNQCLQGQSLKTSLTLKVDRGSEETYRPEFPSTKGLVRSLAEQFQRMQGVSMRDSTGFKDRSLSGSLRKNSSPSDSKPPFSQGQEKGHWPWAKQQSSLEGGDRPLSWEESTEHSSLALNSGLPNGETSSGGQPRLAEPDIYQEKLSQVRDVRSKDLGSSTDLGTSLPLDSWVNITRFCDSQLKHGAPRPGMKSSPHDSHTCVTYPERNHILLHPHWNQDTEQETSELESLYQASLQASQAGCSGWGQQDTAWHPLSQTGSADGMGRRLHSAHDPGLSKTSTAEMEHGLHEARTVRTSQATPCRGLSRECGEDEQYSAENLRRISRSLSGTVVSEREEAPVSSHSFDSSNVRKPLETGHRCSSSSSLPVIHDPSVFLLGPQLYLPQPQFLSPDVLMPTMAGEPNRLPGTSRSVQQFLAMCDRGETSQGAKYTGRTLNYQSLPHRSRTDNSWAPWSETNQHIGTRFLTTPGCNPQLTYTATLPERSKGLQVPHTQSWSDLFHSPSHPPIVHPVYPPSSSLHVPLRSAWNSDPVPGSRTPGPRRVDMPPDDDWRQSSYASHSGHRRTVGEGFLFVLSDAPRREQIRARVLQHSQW
Method in brief: as §1

[7] = biological target: USP7 (UniProt Q93009)
Sequence of USP7 (Q93009 whole entry, looked up): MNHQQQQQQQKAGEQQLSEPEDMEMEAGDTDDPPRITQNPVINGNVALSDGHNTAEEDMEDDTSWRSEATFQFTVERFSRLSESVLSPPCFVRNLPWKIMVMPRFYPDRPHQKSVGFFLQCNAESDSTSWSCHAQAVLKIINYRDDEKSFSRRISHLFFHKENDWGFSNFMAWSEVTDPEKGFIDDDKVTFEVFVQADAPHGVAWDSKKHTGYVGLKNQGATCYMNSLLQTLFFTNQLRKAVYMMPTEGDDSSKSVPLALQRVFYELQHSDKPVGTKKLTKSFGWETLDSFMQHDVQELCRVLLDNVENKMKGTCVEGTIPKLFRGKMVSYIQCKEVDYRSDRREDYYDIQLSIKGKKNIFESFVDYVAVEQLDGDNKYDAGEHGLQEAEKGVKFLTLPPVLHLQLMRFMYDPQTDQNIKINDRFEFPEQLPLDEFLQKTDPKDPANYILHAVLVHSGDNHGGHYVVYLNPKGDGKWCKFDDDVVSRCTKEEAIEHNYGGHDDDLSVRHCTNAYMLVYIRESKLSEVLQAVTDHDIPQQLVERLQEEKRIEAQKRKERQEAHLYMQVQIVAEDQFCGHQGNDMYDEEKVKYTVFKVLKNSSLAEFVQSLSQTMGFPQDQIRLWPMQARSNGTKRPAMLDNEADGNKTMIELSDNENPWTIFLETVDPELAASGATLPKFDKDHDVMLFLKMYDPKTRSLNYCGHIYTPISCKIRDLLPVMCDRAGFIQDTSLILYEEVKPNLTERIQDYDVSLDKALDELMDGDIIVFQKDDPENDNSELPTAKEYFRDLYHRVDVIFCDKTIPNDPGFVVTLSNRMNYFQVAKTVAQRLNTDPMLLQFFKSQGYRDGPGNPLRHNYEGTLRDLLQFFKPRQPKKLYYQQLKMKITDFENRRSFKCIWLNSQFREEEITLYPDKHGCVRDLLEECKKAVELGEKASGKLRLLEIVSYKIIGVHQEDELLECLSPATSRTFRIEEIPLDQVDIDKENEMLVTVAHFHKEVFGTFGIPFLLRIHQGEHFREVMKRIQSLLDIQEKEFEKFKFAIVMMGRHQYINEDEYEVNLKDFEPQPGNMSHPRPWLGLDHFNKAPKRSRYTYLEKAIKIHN
Method in brief: as §1

[8] = biological target: T5, USP8 (UniProt P40818)
T5 sequence (whole entry): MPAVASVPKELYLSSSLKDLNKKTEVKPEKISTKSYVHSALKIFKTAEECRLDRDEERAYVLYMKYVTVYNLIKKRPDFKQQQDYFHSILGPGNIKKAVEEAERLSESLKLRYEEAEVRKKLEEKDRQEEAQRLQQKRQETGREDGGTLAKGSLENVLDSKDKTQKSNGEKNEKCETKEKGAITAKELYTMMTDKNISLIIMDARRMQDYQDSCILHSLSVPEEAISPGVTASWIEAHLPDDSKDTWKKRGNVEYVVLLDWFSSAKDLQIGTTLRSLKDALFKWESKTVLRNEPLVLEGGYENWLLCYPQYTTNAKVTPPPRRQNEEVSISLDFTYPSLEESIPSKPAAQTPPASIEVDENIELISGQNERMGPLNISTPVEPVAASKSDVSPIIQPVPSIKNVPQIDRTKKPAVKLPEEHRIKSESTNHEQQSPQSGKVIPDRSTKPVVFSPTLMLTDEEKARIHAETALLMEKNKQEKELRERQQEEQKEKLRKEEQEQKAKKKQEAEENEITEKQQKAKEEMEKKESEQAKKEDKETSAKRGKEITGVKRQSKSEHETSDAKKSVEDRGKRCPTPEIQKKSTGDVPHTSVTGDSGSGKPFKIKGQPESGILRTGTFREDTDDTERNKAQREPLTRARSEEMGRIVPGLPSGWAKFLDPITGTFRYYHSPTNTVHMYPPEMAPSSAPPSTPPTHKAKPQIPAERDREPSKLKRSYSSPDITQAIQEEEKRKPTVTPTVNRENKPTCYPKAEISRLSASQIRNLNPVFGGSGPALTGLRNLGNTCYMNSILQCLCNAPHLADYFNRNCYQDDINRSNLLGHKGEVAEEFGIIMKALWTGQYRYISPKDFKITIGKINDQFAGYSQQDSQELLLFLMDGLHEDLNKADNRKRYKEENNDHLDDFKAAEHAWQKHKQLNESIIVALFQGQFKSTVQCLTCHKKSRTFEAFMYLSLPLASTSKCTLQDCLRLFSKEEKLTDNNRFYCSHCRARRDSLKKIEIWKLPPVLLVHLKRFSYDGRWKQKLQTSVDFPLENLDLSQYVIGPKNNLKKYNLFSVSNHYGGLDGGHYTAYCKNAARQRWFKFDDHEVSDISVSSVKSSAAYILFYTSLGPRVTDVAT
Method in brief: as §1

Measured: log2 ratio of Biotin-Ahx-Ub-VS probe labelling

CS(=O)(=O)c1ccc(CNC(=O)CCl)cc1
inactive: [1] 0.283 | [2] -0.122 | [3] -0.0551 | [4] -0.0444 | [5] -0.111 | [6] 0.392 | [7] -0.145 | [8] -0.0148
